Test results taken from a collection of fitness landscapes (doi:10.1126/science.1257360).
In all, about 140,000 sequences were measured (“enrichment ratio after two sorts for PhoP signalling”: median about 0, highest 2% from about 11 on). The list comes from a sample in which the highest values are over-represented; it also holds similar and randomly drawn sequences.

B1: PhoQ; a variant is named by its letters at X, in order, P23837 (parent)
chain: MKKLLRLFFPLSLRVRFLLATAAVVLVLSLAYGMVALIGYSVSFDKTTFRLLRGESNLFYTLAKWENNKLHVELPENIDKQSPTMTLIYDENGQLLWAQRDVPWLMKMIQPDWLKSNGFHEIEADVNDTSLLLSGDHSIQQQLQEVREDDDDAEMTHSVAVNVYPATSRMPKLTIVVVDTIPVELKSSYMVWSWFIYVLSANLLLVIPLLWVAAWWSLRPIEALAKEVRELEEHNRELLNPATTRELTSLVRNLNRLLKSERERYDKYRTTLTDLTHSLKTPLXXLQXXLRSLRSEKMSVSDAEPVMLEQISRISQQIGYYLHRASMRGGTLLSRELHPVAPLLDNLTSALNKVYQRKGVNISLDISPEISFVGEQNDFVEVMGNVLDNACKYCLEFVEISARQTDEHLYIVVEDDGPGIPLSKREVIFDRGQRVDTLRPGQGVGLAVAREITEQYEGKIVAGESMLGGARMEVIFGRQHSAPKDE

Variants of: B1
Assay: enrichment ratio after two sorts for PhoP signalling (ratio (wild type AVST 3.29)); higher = more functional
Settings: with PhoP (E. coli)

Variant	enrichment ratio
MNIM	12.3
MTLM	13.8
GKLM	12.5
STLM	11.2
WSKW	≤ 0.25
HRWY	≤ 0.25
RRQK	≤ 0.25
PAKQ	≤ 0.25
VEYL	≤ 0.25
MFKL	≤ 0.25
KGPS	≤ 0.25
KVQA	≤ 0.25
KAMF	≤ 0.25
KITV	≤ 0.25
SMTV	11.4
SVTV	11.3
SYTV	0.308
SDTV	13.5
SAMF	14.8
KFTV	≤ 0.25
SMDV	≤ 0.25
NAMF	≤ 0.25
SRTV	≤ 0.25
SVDV	≤ 0.25
YFHI	≤ 0.25
TFLR	0.372

Variant	enrichment ratio
GGFA	≤ 0.25
GQMI	≤ 0.25
LTAP	≤ 0.25
RPSV	≤ 0.25
WEGK	≤ 0.25
QYAI	≤ 0.25
KYTV	≤ 0.25
AKTV	5.31
NETV	8.86
KSTV	≤ 0.25
SQMD	17.4
SITV	11.8
SQGD	≤ 0.25
SPTV	≤ 0.25
TETV	17.9
TKTV	20
QETV	≤ 0.25
STMD	9.32
RQLF	≤ 0.25
MHPM	≤ 0.25
IVSV	≤ 0.25
LDYS	≤ 0.25
PIMI	≤ 0.25
YPRI	≤ 0.25
KIFY	≤ 0.25
SETV	14.9

Variant	enrichment ratio
KYAV	≤ 0.25
SIAV	12.2
STIS	8.13
WIAV	≤ 0.25
SSTV	10.5
NVTV	≤ 0.25
MMTV	≤ 0.25
TSTV	26.5
SLTV	10.4
STIV	11.9
YTIV	0.385
GKTV	≤ 0.25
KFQS	≤ 0.25
SNDT	≤ 0.25
RWGI	≤ 0.25
EKED	≤ 0.25
VMLL	≤ 0.25
GWEH	≤ 0.25
NLWG	≤ 0.25
DHDD	≤ 0.25
KRSK	≤ 0.25
APEA	≤ 0.25
HQMW	≤ 0.25
STMV	12.8
KYMV	≤ 0.25
SAPV	5.29

Variant	enrichment ratio
SPMV	≤ 0.25
SAMA	12.3
SAFA	≤ 0.25
SAQV	0.569
SAMV	14.1
SWMV	≤ 0.25
SIWV	≤ 0.25
SIMV	13.6
KAMA	≤ 0.25
ILLG	≤ 0.25
KTTK	≤ 0.25
TRRW	≤ 0.25
QYNE	≤ 0.25
MVYP	≤ 0.25
NQPT	≤ 0.25
QHTM	≤ 0.25
YDVW	≤ 0.25
KTCA	≤ 0.25
PMGE	≤ 0.25
KQMV	≤ 0.25
SQMV	22.1
SQMW	≤ 0.25
YHTC	≤ 0.25
AEWS	8.72
AHIH	≤ 0.25
AECF	2.16

Variant	enrichment ratio
ADCC	4.94
AIWH	≤ 0.25
AEFH	1.2
AWCH	≤ 0.25
AECC	16.3
AIIH	2.68
AECH	16.5
AEWH	22.3
AEIH	60.7
MYMC	≤ 0.25
KQLY	≤ 0.25
MMRL	≤ 0.25
RHKQ	≤ 0.25
HNLQ	≤ 0.25
IHWA	≤ 0.25
AEGP	≤ 0.25
AEYH	≤ 0.25
AEKH	≤ 0.25
AEGH	12.9
AEQH	≤ 0.25
AEMH	36.8
EVPD	≤ 0.25
EPIP	≤ 0.25
QPMV	≤ 0.25
TGMS	12.8
TGMG	17.2

Variant	enrichment ratio
YTMV	12.2
GGEV	≤ 0.25
PGMG	≤ 0.25
DEEV	≤ 0.25
YYMV	≤ 0.25
NGMS	≤ 0.25
TGEV	26.6
NGMG	≤ 0.25
GGMS	1.56
PEIA	≤ 0.25
HVSH	≤ 0.25
FEHR	≤ 0.25
ENVM	≤ 0.25
LMNE	≤ 0.25
WNVD	≤ 0.25
RCTL	≤ 0.25
ICMW	≤ 0.25
NGMV	14
TGMV	12.7
NGIV	≤ 0.25
NGMD	≤ 0.25
RGMV	≤ 0.25
ICMV	13.2
ICIV	≤ 0.25
GGMV	5
